# Laboratory results: PubChem BioAssay AID2284355 (EPA ToxCast)
# Inconclusive results are not listed. The source made the active and inactive calls. The calls were made as follows: active = hit-call score of the fitted dose curve at least 0.9, where 1 is the maximum; inconclusive = response in the unintended direction; inactive = score below 0.9.
# Test system: rainbow trout Retinoid X Receptor beta (RXRb)
# Experiment: ATG_rtRXRb_EcoTox2: Attagene TRANS-FACTORIAL EcoTox-2 HepG2 Assay for rainbow trout Retinoid X Receptor beta (RXRb)
# Experimental: ATG_EcoTox2 is a cell-based, multiplexed assay created by modifying the existing Attagene TRANS-FACTORIAL system to include a panel of nuclear receptors from some or all the following species: human (Homo sapiens), african clawed frog (Xenopus laevis), rainbow trout (Oncorhynchus mykiss), japanese medaka (Oryzias latipes), and zebrafish (Danio rerio). The ECOTOX2-FACTORIAL format uses HepG2, a human liver cell line, with measurements taken at 24 hours after chemical dosing in a 24-well plate. ATG_rtRXRb_EcoTox2 is one of 29 assay components calculated in the ATG_EcoTox2 assay. It is designed to make measurements of mRNA induction, a form of inducible reporter, as detected with fluorescence intensity signals by Reverse transcription polymerase chain reaction (RT-PCR) and Capillary electrophoresis technology.The assay endpoint ATG_rtRXRb_EcoTox2 was analyzed in the positive analysis fitting direction relative to DMSO as the negative control and baseline of activity. Using a type of inducible reporter, measures of mRNA for gain-of-signal activity can be used to understand the reporter gene at the transcription factor-level as they relate to the gene RXRb. Furthermore, this assay endpoint can be referred to as a primary readout, because this assay has produced multiple assay endpoints where this one serves a reporter gene function. […]
row,Structure (SMILES),AC50
1,[Cl][Sn]([c]1ccccc1)([c]1ccccc1)[c]1ccccc1,119 nM (active)
